# PubChem BioAssay AID588855 (National Center for Advancing Translational Sciences (NCATS), 2011)
# Screen size: about 410,000 compounds; about 5,000 (1.2%) were called active. Another 13% or so got no clear call; they are omitted. Calls come from the whole dose curve; as a rule, active = well fitted inhibition curve with a large enough effect; inconclusive = small, poorly fitted or top-dose-only effect; inactive = no such curve, though single readings can be large or run the other way. The list comes from a sample in which actives are over-represented; it also holds similar structures and randomly drawn compounds. A call without a number means that no potency is given here.
# Experiment: qHTS for Inhibitors of TGF-b; note: nearly all actives have a fitted effect of over 65% in size
# Conditions: HepG2 CAGA-GFP TGF-b/SMAD3 reporter, GFP fluorescence, 18 h, TGF-beta stimulated, 500 pg/mL final; series mostly up to 46.1 µM
# Summary of the method: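 Read-out: total well GFP (ex488/em500-530) summed from mean per-cell fluorescence. Cells: HEPG2 CAGA-GFP, 1% FBS DMEM, 18 h at 37 degrees C with 500 pg/mL final TGF-beta. Unstimulated wells served as the full-inhibition control; stimulated DMSO wells = 0%.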
# Potency is the fitted concentration of half-maximal effect.
row,Structure (SMILES),Potency
1,Cc1c(CNC2CCCCC2)c(C(=O)O)c(C)n1Cc1cccc(Cl)c1,inactive
2,Cn1nc(-c2ccccc2)c(-c2ccccc2)c(C(=O)Nc2ccc(S(N)(=O)=O)cc2)c1=O,inactive
3,Nc1ccccc1N,inactive
4,Cc1c(-c2cccc(NC(=O)C(C)(C)C)c2)nc2ncccn12,inactive
5,CN(N=O)c1ccc(C=C2c3ccccc3-c3ccccc32)cc1,inactive
6,Cc1csc(NC(=S)Nc2cccc(Cl)c2)n1,8.91 µM (active)
7,Cc1ccc(NC(=O)c2nc(S(=O)(=O)Cc3cccc(C)c3)ncc2Cl)cc1,3.16 µM (active)
8,COc1ccc2oc(=O)c(-c3cn4c(n3)sc3cc(OC)ccc34)cc2c1,inactive
9,O=C1NC(Nc2nc3ccccc3s2)(C(F)(F)F)C(=O)N1C1CCCCC1 (stereo not given),7.94 µM (active)
10,CCN1CCN(c2ccc(/C=C/c3ccnc4ccccc34)cc2)CC1,inactive
11,c1ccc2cc3c(NCCN4CCOCC4)ccnc3cc2c1,3.98 µM (active)
12,CCOC(=O)c1[nH]c2ccccc2c1N=C(C)N(CC)CC,inactive
13,COc1cccc(CNC(=O)C(NS(=O)(=O)c2ccc3nc(C)sc3c2)C(C)C)c1 (stereo not given),inactive
14,CCOC(=O)N1CCc2c(sc3c2C(=O)NC(c2ccccc2F)N3)C1 (stereo not given),inactive
15,O=C(Nc1cc(C(F)(F)F)ccc1Cl)c1cc2nc(-c3ccc4c(c3)OCO4)cc(C(F)(F)F)n2n1,inactive
16,Cc1c(C(=O)Nc2ccccn2)oc2ccc(Br)cc12,inactive
17,CC(=O)N(CN1C(=O)C2CC=CCC2C1=O)c1cccc(Cl)c1 (stereo not given),inactive
18,CCS(=O)(=O)N1CCc2cc(C(=O)NCc3ccc(C)cc3)ccc21,inactive
19,CCOc1ccc(Cl)cc1-c1cc(C(=O)NCc2cccs2)[nH]n1,inactive
20,Cn1c(NCc2cccnc2)nc2cc(-c3ccc(F)cc3)sc2c1=O,inactive
21,Nc1ccc(Nc2ccccc2)cc1,14.1 µM (active)
22,Cc1ccc(C)c(Cn2c(CCCNC(=O)C3CCCCC3)nc3ccccc32)c1,inactive
23,Cc1cc([N+](=O)[O-])ccc1NCc1cccc([N+](=O)[O-])c1,10 µM (active)
24,CCCCN(C)S(=O)(=O)c1ccc(C(=O)Nc2sc3c(c2C(N)=O)CC(C)(C)NC3(C)C)cc1,inactive
25,Cc1cc(-c2ccc(C)c(S(=O)(=O)N3c4ccccc4CC3C)c2)on1 (stereo not given),inactive
26,COc1ccc(OCC(=O)Nc2cccc(C(=O)OCc3cc(=O)n4nc(C)sc4n3)c2)cc1,inactive
27,Cc1ccc(C)c(Nc2nnc(-c3ccc(C)c(S(=O)(=O)N4CCCCC4)c3)c3ccccc23)c1,inactive

row,Structure (SMILES),Potency
1,CCOc1ccc(N2CC(c3nc4ccccc4n3CCOc3ccc(OC)cc3)CC2=O)cc1 (stereo not given),inactive
2,CC(C)(C)c1ccc(C(CC(=O)O)NS(=O)(=O)Cc2ccccc2)cc1 (stereo not given),inactive
3,CCOC(=O)c1cccc(NS(=O)(=O)c2cn(C)c(C)n2)c1,inactive
4,CCOC(=O)N1CCC(NC(=O)c2cnn(-c3cccc(C)c3)c2C2CCN(C(=O)OC(C)(C)C)CC2)CC1,inactive
5,O=C1/C(=C/c2cccs2)SC(=S)N1C1CCS(=O)(=O)C1 (stereo not given),15.8 µM (active)
6,Cc1onc(NC(=O)c2ccc([N+](=O)[O-])o2)c1Br,11.2 µM (active)
7,Cc1nnsc1C(=O)N/N=C/c1cccc(C(F)(F)F)c1,inactive
8,CCCc1cc(C(=O)Nc2ccc(Cl)cn2)cs1,inactive
9,OCC(O)C(O)C(O)C(O)C=Nc1ccc(/C=C/c2ccnc3ccccc23)cc1 (stereo not given),inactive
10,Cc1cccc(NC(=O)C2CCN(S(=O)(=O)c3cccc4cccnc34)CC2)c1,inactive
11,CC(C)S(=O)(=O)c1oc(-c2ccc(F)cc2)nc1S(=O)(=O)c1ccc(F)cc1,1.26 µM (active)
12,Cc1ccc(N2CCN(S(=O)(=O)c3ccc(F)cc3)CC2)c(C)c1,inactive
13,CCOCCn1ccc2c(OCC(=O)NCc3ccc(C)cc3)cccc2c1=O,inactive
14,O=C(/C(=C/c1cccc(Cl)c1)c1nc2ccccc2[nH]1)c1ccccc1,3.16 µM (active)
15,CN(C)Cc1cn(-c2ccccc2)nc1-c1ccccc1,inactive
16,COc1ccc(-c2nc3sc(CCNC(=O)C(C)(C)C)c(C)n3n2)cc1,inactive
17,NC(=O)Nc1ccc(/C=C/c2ccnc3ccccc23)cc1,inactive
18,COC(=O)c1sc(-c2ccc(C(C)(C)C)cc2)cc1NC(=O)/C=C/C(=O)O,8.91 µM (active)
19,O=S(=O)(NCCS(=O)(=O)N1CCN(c2ccccc2)CC1)c1ccc(Cl)cc1,inactive
20,CC(C)c1ccc(OCC(=O)N(Cc2ccc(N(C)C)cc2)C2CCS(=O)(=O)C2)cc1 (stereo not given),inactive
21,CCNS(=O)(=O)c1ccc(NC(=O)c2cncc(Br)c2)cc1,inactive
22,O=C(CSc1ccccc1)Nc1nnc(/C=C/c2ccccc2)s1,inactive
23,c1ccc(CNCc2ccc(CNCc3ccccc3)cc2)cc1,inactive
24,Nc1ncnc2nnsc12,inactive
25,CCOc1ccccc1NC(=O)Cn1c2ncccc2c(=O)n1-c1ccc(C)c(C)c1,inactive
26,CC(=O)Nc1ccc2nc(SCCOc3cc(C)cc(C)c3)sc2c1,inactive
27,O=C(CC1C(=O)N(c2ccccc2)C(=O)N1CCc1cccs1)Nc1ccc(F)cc1 (stereo not given),inactive

row,Structure (SMILES),Potency
1,Cc1ccccc1CNC(=O)CSc1nnc(C)c2c(C)n(-c3ccccc3)nc12,inactive
2,COc1ccc(C(=O)NCC(=O)N/N=C/c2ccc([N+](=O)[O-])s2)cc1OC,11.2 µM (active)
3,O=C(C1COc2ccccc2O1)N(Cc1cccnc1)c1nc2c(F)cc(F)cc2s1 (stereo not given),inactive
4,CCN1CCC(O)(/C=C/c2ccc(C)cc2)C(C(=O)/C=C/c2ccc(C)cc2)C1 (stereo not given),11.2 µM (active)
5,COc1cc(OC)c(OC)cc1/C=C1\C=Cc2ccccc21,inactive
6,O=C(NCCCO)C(=O)Nc1c2c(nn1-c1ccc(F)cc1)CSC2,inactive
7,Cc1ccc2oc3c(c(=O)c2c1)C(c1ccc([N+](=O)[O-])cc1)N(CCCN1CCOCC1)C3=O (stereo not given),inactive
8,Cc1ccc(S(=O)(=O)Nc2ccc3c(c2)C(=O)N([C@H](C)CO)C[C@@H](C)[C@@H](CN(C)C(=O)Nc2cccc4ccccc24)O3)cc1,11.2 µM (active)
9,COc1ccc(NC(=O)c2sc3nc[nH]c(=O)c3c2C)cc1,inactive
10,CO[C@H]1O[C@@H]2O[C@@]3(C)CC[C@@H]4[C@@H](C)CC[C@@H]([C@H]1C)[C@@]24OO3,inactive
11,COc1ccc(CCNC(=O)c2ccc(CSCc3ccc(C)cc3)o2)cc1OC,inactive
12,Cn1c(=O)c2c(SCC(=O)NCC3CCCO3)nc(-c3ccccc3F)nc2n(C)c1=O (stereo not given),inactive
13,CN1CCN(CCCCOc2cccc3ccccc23)CC1,inactive
14,Cc1ccc(-n2c(SCC(=O)N3c4ccccc4Sc4ccccc43)nnc2-c2ccncc2)cc1,inactive
15,COc1cccc(-c2n[nH]c3c2C(c2cccc(O)c2)N(C)C3=O)c1 (stereo not given),inactive
16,Cc1cccc(C)c1NC(=O)N1CC(C)OC(C)C1 (stereo not given),inactive
17,CCOc1cccc(NC(=O)c2ccc(F)c(S(=O)(=O)N(CC)c3cccc(C)c3)c2)c1,inactive
18,O=C(Nc1ccccn1)C1CCN(S(=O)(=O)c2ccccc2)CC1,inactive
19,COc1cc(NC(=O)c2cc(C3CC3)nc3c2c(C)nn3-c2ccccc2)cc(OC)c1,inactive
20,CN(C)C(=O)c1cccc(-c2cnc3c(NC=O)cc(-c4ccc(C(=O)N5CCOCC5)cc4)cn23)c1,inactive
21,CNc1nc(Nc2ccc(C)c(Cl)c2)nc(N)c1[N+](=O)[O-],11.2 µM (active)
22,COc1ccc(N2C(=O)CSC23C(=O)N(Cc2cccc(F)c2)c2ccccc23)cc1Cl (stereo not given),inactive
23,Cn1c(=O)n(C)c2cc(S(=O)(=O)N3CCCc4ccccc43)ccc21,12.6 µM (active)
24,CC1(C)CC(N2CCN(C(c3ccccc3)c3ccccc3)CC2)=CC(=[N+]2CCCCC2)C1,6.31 µM (active)
25,CCc1ccc(NC(=O)c2cc(S(=O)(=O)N3CCCC(C)C3)cn2C)cc1 (stereo not given),inactive
26,Clc1ccc(Nc2nc(-c3cccs3)cs2)nc1,11.2 µM (active)
27,CC(NC(=O)c1cc(Sc2ccc(F)cc2F)nc2ccccc12)c1ccccc1 (stereo not given),inactive

row,Structure (SMILES),Potency
1,CC(C)c1ccccc1OCC(O)CN(CC(O)COc1cccc2ccccc12)C(C)C (stereo not given),15.8 µM (active)
2,COc1cc(OC)cc(-c2nc3nc(C)c(CCC(=O)Nc4ccccc4)c(C)n3n2)c1,inactive
3,CC(C)(C)c1ccc(C(=O)C[N+]2(C)CCCc3ccccc32)cc1 (stereo not given),inactive
4,C[C@@H]1C(c2ccc(F)cc2)=NN(c2ccc(Br)cc2)[C@H]1C(=O)N1CCOC1=O,14.1 µM (active)
5,O=C(O)C1=C/C(=C/C=[N+]2c3cc(O)c(O[C@H]4OC(CO)[C@@H](O)[C@@H](O)[C@@H]4O)cc3C[C@@H]2C(=O)[O-])C[C@H](C(=O)O)N1 (stereo not given in full),inactive
6,CCOc1ccccc1NC(=O)Cn1c(=O)n(Cc2ccco2)c(=O)c2sc3ccccc3c21,inactive
7,COc1c(O)ccc2c1CN1CCc3cc4c(cc3C1C2)OCO4 (stereo not given),14.1 µM (active)
8,CCCCN1C(=O)C(C)=C(C)C1OCCc1ccc(OC)c(OC)c1 (stereo not given),inactive
9,Cc1ccc2c(c1)N(C(=O)Nc1ccc(Br)cc1F)CCO2,inactive
10,CN(C)c1ccc(C=Nc2ccc(/C=C/c3ccnc4ccccc34)cc2)cc1,inactive
11,Cc1ccc(S(=O)(=O)n2nc(C)c(S(=O)(=O)N3CCCCCC3)c2C)cc1,inactive
12,CC(Nc1nc(N2CCN(CCO)CC2)nc2ccccc12)c1ccccc1 (stereo not given),inactive
13,CCOC(=O)C[C@H]1c2ccc(C(F)(F)F)cc2S(=O)(=O)N1c1ccccc1,14.1 µM (active)
14,CCOC(=O)c1c(C)[nH]c(C)c1S(=O)(=O)NCC(=O)NCc1cccc(C)c1,inactive
15,C=C(C)C(=O)O[C@H]1C/C(C)=C\C(=O)/C=C(\C)[C@H](O)[C@@H]2OC(=O)C(=C)[C@@H]21,3.55 µM (active)
16,C[C@@H](NC(=O)OC(C)(C)C)c1nnc(S(=O)(=O)Cc2ccccc2)o1,14.1 µM (active)
17,OCC1OC(n2cnc3c(N4CCCC4)ncnc32)C(O)C1O (stereo not given),2.82 µM (active)
18,CCOc1cc(/C=C(\C#N)C(=O)Nc2ccccc2C)ccc1OCc1cc(=O)n2nc(CC)sc2n1,inactive
19,CCc1cc2c(cc(C(=O)OC)n2Cc2nc(-c3ccc(C)cc3)oc2C)s1,inactive
20,Cc1ccccc1-c1nc(SCC(=O)N(C)c2ccccc2)c2c(=O)n(C)c(=O)n(C)c2n1,inactive
21,Fc1ccc(Nc2nc(SCc3ccccc3Cl)nc3ccccc23)cc1,17.8 µM (active)
22,CC(C)(C)c1ccc(C(=O)N2CCC(c3nc(-c4ccc(S(=O)(=O)N5CCCC5)cc4)no3)CC2)cc1,inactive
23,CC(NC(=S)Nc1ccccc1)C1COc2ccccc2O1 (stereo not given),inactive
24,CCn1c(CNC(=O)C23CC4CC(CC(C4)C2)C3)nnc1SCC(=O)Nc1ccc(OC)cc1,inactive
